# Columns and labels:
# Assay in all cases: SPOT peptide array binding signal intensity (averaged, normalized) (arbitrary units (background-subtracted, floor 0; scale differs between SH3 domains)); higher = stronger binding of the SH3 domain to the peptide
# CaNbp2 = target: CaNbp2
# Procedure: (§1)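 GST-tagged SH3 domains from S. cerevisiae (Sc), A. gossypii (Ag), C. albicans (Ca) and S. pombe (Sp) were incubated at 10 ug/ml overnight at 4 C on cellulose SPOT membranes carrying 292 synthetic 15-mer peptides mined from the S. cerevisiae proteome (cysteines replaced by serines). Binding was detected with anti-GST antibody, HRP secondary and chemiluminescence, quantified with Genespotter, and reported as normalized spot intensities averaged over biological replicates.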
# CaRvs167 = target: CaRvs167
# Procedure: as §1
# CaRvs167-3 = target: CaRvs167-3
# Procedure: as §1
# CaSho1 = target: CaSho1
# Procedure: as §1
# CaSla1-D1-D2 = target: CaSla1-D1-D2
# Procedure: as §1
# CaSla1-D3 = target: CaSla1-D3
# Procedure: as §1
# ScAbp1 = target: ScAbp1
# Procedure: as §1
# ScBbc1 = target: ScBbc1
# Procedure: as §1
# ScBem1-D1 = target: ScBem1-D1
# Procedure: as §1
# ScBzz1-D1 = target: ScBzz1-D1
# Procedure: as §1
# ScBzz1-D2 = target: ScBzz1-D2
# Procedure: as §1
# ScCyk3 = target: ScCyk3
# Procedure: as §1
# ScFus1 = target: ScFus1
# Procedure: as §1
# ScHof1 = target: ScHof1
# Procedure: as §1
# ScHse1 = target: ScHse1
# Procedure: as §1
# ScLsb1 = target: ScLsb1
# Procedure: as §1
# ScLsb2 = target: ScLsb2
# Procedure: as §1
# ScLsb3 = target: ScLsb3
# Procedure: as §1
# ScLsb4 = target: ScLsb4
# Procedure: as §1
# ScMyo3 = target: ScMyo3
# Procedure: as §1
# ScMyo5 = target: ScMyo5
# Procedure: as §1
# ScNbp2 = target: ScNbp2
# Procedure: as §1
# ScPex13 = target: ScPex13
# Procedure: as §1
# ScRvs167 = target: ScRvs167
# Procedure: as §1
# ScSho1 = target: ScSho1
# Procedure: as §1
# ScSla1-D1-D2 = target: ScSla1-D1-D2
# Procedure: as §1
# ScSla1-D3 = target: ScSla1-D3
# Procedure: as §1
# SpAbp1-D1 = target: SpAbp1-D1
# Procedure: as §1
# SpBbc1 = target: SpBbc1
# Procedure: as §1
# SpBzz1-D1 = target: SpBzz1-D1
# Procedure: as §1
# SpBzz1-D2 = target: SpBzz1-D2
# Procedure: as §1
# SpCyk3 = target: SpCyk3
# Procedure: as §1
# SpHof1 = target: SpHof1
# Procedure: as §1
# SpHof1-2 = target: SpHof1-2
# Procedure: as §1
# SpHof1-3 = target: SpHof1-3
# Procedure: as §1
# SpHse1 = target: SpHse1
# Procedure: as §1
# SpLsb1 = target: SpLsb1
# Procedure: as §1
# SpLsb4 = target: SpLsb4
# Procedure: as §1
# SpMyo1 = target: SpMyo1
# Procedure: as §1
# SpNbp2 = target: SpNbp2
# Procedure: as §1
# SpPex13 = target: SpPex13
# Procedure: as §1
# SpRvs167 = target: SpRvs167
# Procedure: as §1
# SpSla1-D1-D2 = target: SpSla1-D1-D2
# Procedure: as §1
# SpSla1-D3 = target: SpSla1-D3
# Procedure: as §1
# AgAbp1 = target: AgAbp1
# Procedure: as §1
# AgBbc1 = target: AgBbc1
# Procedure: as §1
# AgBem1-D1 = target: AgBem1-D1
# Procedure: as §1
# AgBzz1-D1 = target: AgBzz1-D1
# Procedure: as §1
# AgBzz1-D2 = target: AgBzz1-D2
# Procedure: as §1
# AgCyk3 = target: AgCyk3
# Procedure: as §1
# AgFus1 = target: AgFus1
# Procedure: as §1
# AgHof1 = target: AgHof1
# Procedure: as §1
# AgHse1 = target: AgHse1
# Procedure: as §1
# AgLsb1 = target: AgLsb1
# Procedure: as §1
# AgLsb4 = target: AgLsb4
# Procedure: as §1
# AgMyo5 = target: AgMyo5
# Procedure: as §1
# AgNbp2 = target: AgNbp2
# Procedure: as §1
# AgRvs167 = target: AgRvs167
# Procedure: as §1
# AgSho1 = target: AgSho1
# Procedure: as §1
# AgSla1-D1-D2 = target: AgSla1-D1-D2
# Procedure: as §1
# AgSla1-D3 = target: AgSla1-D3
# Procedure: as §1
# CaAbp1-D1 = target: CaAbp1-D1
# Procedure: as §1
# CaAbp1-D2 = target: CaAbp1-D2
# Procedure: as §1
# CaBbc1 = target: CaBbc1
# Procedure: as §1
# CaBem1-D1 = target: CaBem1-D1
# Procedure: as §1
# CaBzz1-D1 = target: CaBzz1-D1
# Procedure: as §1
# CaBzz1-D2 = target: CaBzz1-D2
# Procedure: as §1
# CaCyk3 = target: CaCyk3
# Procedure: as §1
# CaFus1 = target: CaFus1
# Procedure: as §1
# CaHof1 = target: CaHof1
# Procedure: as §1
# CaHse1 = target: CaHse1
# Procedure: as §1
# CaLsb1 = target: CaLsb1
# Procedure: as §1
# CaLsb4 = target: CaLsb4
# Procedure: as §1
# CaMyo5 = target: CaMyo5
# Procedure: as §1
binder,measurement,setting,value
VQKRKLPLPGSIASA,SPOT peptide array binding signal intensity,CaNbp2,70
same,SPOT peptide array binding signal intensity,CaRvs167,2.17
same,SPOT peptide array binding signal intensity,CaRvs167-3,4.62
same,SPOT peptide array binding signal intensity,CaSho1,≤ 0
same,SPOT peptide array binding signal intensity,CaSla1-D1-D2,118
same,SPOT peptide array binding signal intensity,CaSla1-D3,≤ 0
same,SPOT peptide array binding signal intensity,ScAbp1,100
same,SPOT peptide array binding signal intensity,ScBbc1,30.1
same,SPOT peptide array binding signal intensity,ScBem1-D1,16.5
same,SPOT peptide array binding signal intensity,ScBzz1-D1,21.2
same,SPOT peptide array binding signal intensity,ScBzz1-D2,10
same,SPOT peptide array binding signal intensity,ScCyk3,≤ 0
same,SPOT peptide array binding signal intensity,ScFus1,≤ 0
same,SPOT peptide array binding signal intensity,ScHof1,0.5
same,SPOT peptide array binding signal intensity,ScHse1,63
same,SPOT peptide array binding signal intensity,ScLsb1,≤ 0
same,SPOT peptide array binding signal intensity,ScLsb2,≤ 0
same,SPOT peptide array binding signal intensity,ScLsb3,525
same,SPOT peptide array binding signal intensity,ScLsb4,11.5
same,SPOT peptide array binding signal intensity,ScMyo3,≤ 0
same,SPOT peptide array binding signal intensity,ScMyo5,1.5
same,SPOT peptide array binding signal intensity,ScNbp2,≤ 0
same,SPOT peptide array binding signal intensity,ScPex13,1
same,SPOT peptide array binding signal intensity,ScRvs167,340
same,SPOT peptide array binding signal intensity,ScSho1,50
same,SPOT peptide array binding signal intensity,ScSla1-D1-D2,180
same,SPOT peptide array binding signal intensity,ScSla1-D3,32.5
same,SPOT peptide array binding signal intensity,SpAbp1-D1,174
same,SPOT peptide array binding signal intensity,SpBbc1,0.5
same,SPOT peptide array binding signal intensity,SpBzz1-D1,232
same,SPOT peptide array binding signal intensity,SpBzz1-D2,≤ 0
same,SPOT peptide array binding signal intensity,SpCyk3,15
same,SPOT peptide array binding signal intensity,SpHof1,197
same,SPOT peptide array binding signal intensity,SpHof1-2,253
same,SPOT peptide array binding signal intensity,SpHof1-3,397
same,SPOT peptide array binding signal intensity,SpHse1,34.1
same,SPOT peptide array binding signal intensity,SpLsb1,50.6
same,SPOT peptide array binding signal intensity,SpLsb4,275
same,SPOT peptide array binding signal intensity,SpMyo1,≤ 0
same,SPOT peptide array binding signal intensity,SpNbp2,7
same,SPOT peptide array binding signal intensity,SpPex13,≤ 0
same,SPOT peptide array binding signal intensity,SpRvs167,55.4
same,SPOT peptide array binding signal intensity,SpSla1-D1-D2,16.2
same,SPOT peptide array binding signal intensity,SpSla1-D3,≤ 0
RSKRLFPVRPMATAH,SPOT peptide array binding signal intensity,AgAbp1,39.5
same,SPOT peptide array binding signal intensity,AgBbc1,36.2
same,SPOT peptide array binding signal intensity,AgBem1-D1,89
same,SPOT peptide array binding signal intensity,AgBzz1-D1,13
same,SPOT peptide array binding signal intensity,AgBzz1-D2,11.5
same,SPOT peptide array binding signal intensity,AgCyk3,3
same,SPOT peptide array binding signal intensity,AgFus1,190
same,SPOT peptide array binding signal intensity,AgHof1,3.5
same,SPOT peptide array binding signal intensity,AgHse1,632
same,SPOT peptide array binding signal intensity,AgLsb1,3
same,SPOT peptide array binding signal intensity,AgLsb4,51
same,SPOT peptide array binding signal intensity,AgMyo5,0.5
same,SPOT peptide array binding signal intensity,AgNbp2,218
same,SPOT peptide array binding signal intensity,AgRvs167,4.33
same,SPOT peptide array binding signal intensity,AgSho1,79
same,SPOT peptide array binding signal intensity,AgSla1-D1-D2,469
same,SPOT peptide array binding signal intensity,AgSla1-D3,10.2
same,SPOT peptide array binding signal intensity,CaAbp1-D1,451
same,SPOT peptide array binding signal intensity,CaAbp1-D2,414
same,SPOT peptide array binding signal intensity,CaBbc1,128
same,SPOT peptide array binding signal intensity,CaBem1-D1,7
same,SPOT peptide array binding signal intensity,CaBzz1-D1,53
same,SPOT peptide array binding signal intensity,CaBzz1-D2,51.5
same,SPOT peptide array binding signal intensity,CaCyk3,64.5
same,SPOT peptide array binding signal intensity,CaFus1,402
same,SPOT peptide array binding signal intensity,CaHof1,≤ 0
same,SPOT peptide array binding signal intensity,CaHse1,14.2
same,SPOT peptide array binding signal intensity,CaLsb1,0.5
same,SPOT peptide array binding signal intensity,CaLsb4,502
same,SPOT peptide array binding signal intensity,CaMyo5,≤ 0
same,SPOT peptide array binding signal intensity,CaNbp2,366
same,SPOT peptide array binding signal intensity,CaRvs167,27.8
same,SPOT peptide array binding signal intensity,CaRvs167-3,93.5
same,SPOT peptide array binding signal intensity,CaSho1,544
same,SPOT peptide array binding signal intensity,CaSla1-D1-D2,95
same,SPOT peptide array binding signal intensity,CaSla1-D3,22
same,SPOT peptide array binding signal intensity,ScAbp1,4
same,SPOT peptide array binding signal intensity,ScBbc1,10
same,SPOT peptide array binding signal intensity,ScBem1-D1,5
same,SPOT peptide array binding signal intensity,ScBzz1-D1,1.5
same,SPOT peptide array binding signal intensity,ScBzz1-D2,2
same,SPOT peptide array binding signal intensity,ScCyk3,216
same,SPOT peptide array binding signal intensity,ScFus1,255
same,SPOT peptide array binding signal intensity,ScHof1,1
same,SPOT peptide array binding signal intensity,ScHse1,998
same,SPOT peptide array binding signal intensity,ScLsb1,14.5
same,SPOT peptide array binding signal intensity,ScLsb2,≤ 0
same,SPOT peptide array binding signal intensity,ScLsb3,1050
same,SPOT peptide array binding signal intensity,ScLsb4,32.5
same,SPOT peptide array binding signal intensity,ScMyo3,5.5
same,SPOT peptide array binding signal intensity,ScMyo5,3
same,SPOT peptide array binding signal intensity,ScNbp2,384
same,SPOT peptide array binding signal intensity,ScPex13,3.5
same,SPOT peptide array binding signal intensity,ScRvs167,256
same,SPOT peptide array binding signal intensity,ScSho1,661
same,SPOT peptide array binding signal intensity,ScSla1-D1-D2,212
same,SPOT peptide array binding signal intensity,ScSla1-D3,34
same,SPOT peptide array binding signal intensity,SpAbp1-D1,118
same,SPOT peptide array binding signal intensity,SpBbc1,≤ 0
same,SPOT peptide array binding signal intensity,SpBzz1-D1,142
same,SPOT peptide array binding signal intensity,SpBzz1-D2,0.5
same,SPOT peptide array binding signal intensity,SpCyk3,5.5
same,SPOT peptide array binding signal intensity,SpHof1,99.2
same,SPOT peptide array binding signal intensity,SpHof1-2,5.5
same,SPOT peptide array binding signal intensity,SpHof1-3,550
same,SPOT peptide array binding signal intensity,SpHse1,350
same,SPOT peptide array binding signal intensity,SpLsb1,3
same,SPOT peptide array binding signal intensity,SpLsb4,624
same,SPOT peptide array binding signal intensity,SpMyo1,1
same,SPOT peptide array binding signal intensity,SpNbp2,235
same,SPOT peptide array binding signal intensity,SpPex13,11
same,SPOT peptide array binding signal intensity,SpRvs167,52.2
same,SPOT peptide array binding signal intensity,SpSla1-D1-D2,1
same,SPOT peptide array binding signal intensity,SpSla1-D3,13

# — the supplement of paper PMC4466140
